In PubChem BioAssay AID2642 (Johns Hopkins Ion Channel Center, 2010):
About 3,900 (1.3%) of roughly 310,000 compounds were called active.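 Rule for the calls: active = compounds whose thallium flux B-score, printed positive for inhibition, exceeds three library SD while starting fluorescence stays within three; inactive = the rest.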 Shown is part of a subset that was picked to be rich in actives.

Each compound was assayed against Potassium voltage-gated channel subfamily KQT member 1 (Homo sapiens) (UniProt P51787) (assay: KCNQ1 potassium current blockers – cell-based, thallium flux, high-throughput, primary screen (AID 2642;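 note: channel opened by potassium depolarization with thallium stimulus after 20 min compound exposure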)). Details: CHO-K1 KCNQ1, FluxOR thallium flux fluorescence, at 10 µM; active compounds read high.
Sequence of Potassium voltage-gated channel subfamily KQT member 1 (Homo sapiens) (P51787 whole entry, looked up): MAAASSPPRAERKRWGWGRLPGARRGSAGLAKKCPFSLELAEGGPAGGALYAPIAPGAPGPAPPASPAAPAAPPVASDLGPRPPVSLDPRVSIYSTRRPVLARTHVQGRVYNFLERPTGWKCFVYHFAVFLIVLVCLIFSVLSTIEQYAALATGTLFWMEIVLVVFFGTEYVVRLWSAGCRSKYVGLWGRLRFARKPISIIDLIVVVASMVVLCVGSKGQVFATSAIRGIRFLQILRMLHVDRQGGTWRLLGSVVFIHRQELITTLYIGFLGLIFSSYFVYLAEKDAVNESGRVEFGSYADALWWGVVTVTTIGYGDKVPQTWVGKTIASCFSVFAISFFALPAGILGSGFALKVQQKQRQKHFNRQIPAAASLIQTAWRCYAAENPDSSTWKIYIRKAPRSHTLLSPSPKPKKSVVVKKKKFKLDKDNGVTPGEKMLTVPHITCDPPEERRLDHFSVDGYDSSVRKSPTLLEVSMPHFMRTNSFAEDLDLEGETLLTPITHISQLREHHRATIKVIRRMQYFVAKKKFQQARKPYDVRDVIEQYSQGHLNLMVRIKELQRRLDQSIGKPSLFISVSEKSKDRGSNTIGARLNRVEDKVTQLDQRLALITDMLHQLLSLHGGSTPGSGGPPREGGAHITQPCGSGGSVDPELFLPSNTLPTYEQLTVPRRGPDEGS

Compound	B-score
Cc1ccc(-c2noc(CC(c3ccccc3)c3ccccc3)n2)cc1	7 (active)
COC(=O)c1ccc(/C=C2/C(=O)Oc3ccccc32)cc1	inactive
CC1C(=O)Nc2ccc(S(=O)(=O)N3CCN(c4ccccc4F)CC3)cc2NC1=O (centres undefined)	inactive
CCC(=C/c1sc2ccc3ccccc3c2[n+]1C)/C=C1\Sc2ccc3ccccc3c2N1C	19 (active)
CCOC(=O)N1CCN(C(=O)C2CCN(c3ncnc4c3sc3cccc(F)c34)CC2)CC1	6 (active)
O=C(Nc1ccc(Cl)c(Cl)c1)N1CC=C(c2ccccc2)CC1	11 (active)
N/C(=N\c1nc2ccccc2o1)NC(=O)C(Cc1ccccc1)N1C(=O)c2ccccc2C1=O (centres undefined)	inactive
CC(=O)Nc1ccc(NC(=O)C(C)OC(=O)C2CC(=O)N(CCc3ccccc3)C2)cc1 (centres undefined)	inactive
CCc1ccc(-c2nn(-c3ccccc3)cc2CSC(=N)N)cc1	14 (active)
CCOc1cc(CN2CCCC(CO)(Cc3ccc(F)cc3F)C2)ccc1OC (centres undefined)	inactive
CC(=O)NNC1=Nc2ccccc2N(C)C(C)C1 (centres undefined)	inactive
CN(C)NC(=O)c1csnc1-c1c(Cl)cccc1Cl	inactive
O=C(N/N=C/c1c[nH]c2ccccc12)c1ccccc1O	inactive
C=CCn1nc(-c2ccccc2)c2c(C)onc2c1=O	inactive
NC(=O)c1ccc(NC(=O)COC(=O)c2c3c(nc4ccccc24)/C(=C\c2ccc4c(c2)OCO4)CCC3)cc1	7 (active)
NC(=O)[C@H]1CC2(CC(c3cccc(NC(=O)[C@H]4CCC(=O)N4)c3)=NO2)CN1C(=O)c1ccccc1C(=O)c1ccccc1 (some centres undefined)	inactive
CC(=O)Nc1ccc(S(=O)(=O)Nc2ccc(-c3ccc4nnc(C)n4n3)cc2)cc1	inactive
Cc1nn(CC(=O)NCC2CCCO2)c(=O)c2cc3ccccc3n12 (centres undefined)	inactive
COc1ccc(C(=O)OCC(=O)Nc2cccc(C(C)=O)c2)cc1OC	inactive
CCn1c(SCCC(C)C)nnc1-c1c[nH]c2ccccc12	6 (active)
Cc1cccc(OCC(=O)Nc2ccc(NC(=O)c3ccco3)c(C)c2)c1	inactive
O=c1c(-c2ccccc2)coc2c(CN3CCOCC3)c(O)ccc12	inactive
O=C(Nn1c(SCc2ccc([N+](=O)[O-])cc2)nc2ccccc2c1=O)c1ccc(F)cc1	9 (active)
COc1ccccc1N1N=C(c2cccs2)CC1c1ccccc1 (centres undefined)	inactive
CC(C(=O)Nc1ccc(O)c(C(=O)O)c1)N1C(=O)/C(=C/c2cccs2)SC1=S (centres undefined)	inactive
Cc1c(Br)c([N+](=O)[O-])nn1C(C)C(=O)Nc1nccs1 (centres undefined)	inactive

Compound	B-score
O=C(NC(Nc1nc2ccc([N+](=O)[O-])cc2s1)(C(F)(F)F)C(F)(F)F)c1ccccc1	8 (active)
CCOC(=O)c1cnc(SC)nc1Sc1ccc(Cl)cc1Cl	6 (active)
CC(C)(C)NC(=O)CN(Cc1cccs1)C(=O)CNS(=O)(=O)c1ccccc1	inactive
COc1ccccc1N1CCN(c2ncnc3sc(C)c(-c4ccccc4)c23)CC1	9 (active)
CNc1nc2c(C)cccn2c(=O)c1C=Nc1ccc(OC)cc1	inactive
COc1cccc(OCCCN2CCCCCC2)c1	inactive
COc1ccc(C)cc1NC(=O)Nc1ccccc1SC	inactive
COc1ccccc1C(=O)NC(CCSC)C(=O)N1CCN(C/C=C/c2ccccc2)CC1 (centres undefined)	inactive
CN1C2CCC1/C(=C\c1ccccc1Cl)C(=O)/C2=C\c1ccccc1Cl	10 (active)
CCCN1C(=O)C(Cc2nc3ccccc3c(=O)n2-c2ccccc2)c2cc(C)ccc21 (centres undefined)	inactive
CCOc1ccc(S(=O)(=O)N2CCN(C(=S)NCC3CCCO3)CC2)cc1 (centres undefined)	inactive
COc1ccccc1NC(=O)/C=C/C(N)=O	inactive
COc1ccc(CCNc2ncnc3c2nnn3Cc2ccccc2)cc1	inactive
C=CCn1c(SCc2ccc(C(=O)NCCO)cc2)nc2ccccc2c1=O	inactive
CCOC(=O)N1CCN(C(=O)c2ccc(S(=O)(=O)Nc3cccc(C(F)(F)F)c3)cc2)CC1	inactive
Cc1cccc(NC(=O)NC(=S)NC(=O)c2ccccc2)c1	inactive
Cc1nnc(SC(C(=O)c2ccccc2)c2ccccc2)[nH]c1=O (centres undefined)	inactive
Cn1nccc1C(=O)NC1CCCc2c1cnn2-c1ccc(F)cc1F (centres undefined)	9 (active)
COc1ccc(-n2c(C)cc(C(=O)COC(=O)c3cc(OC)c(OC)cc3NC(=O)c3cccs3)c2C)cc1	inactive
Cc1cc([N+](=O)[O-])ccc1NC1CCCC1	inactive
CN(c1ccc(OCC(=O)O)cc1)S(=O)(=O)c1ccc2ccccc2c1	inactive
CCC(=O)OCc1c(C(F)(F)F)nn(C)c1Oc1cccc(C(F)(F)F)c1	inactive
CCc1ccccc1NC(=O)/C(=C/c1ccccc1)c1ccccc1	inactive
Cc1ccc(C)c(N2CCN(C(=O)CCCn3c(=O)c4cccn4c4cccnc43)CC2)c1	inactive
CC(C)CNc1ncnc2c1cnn2Cc1ccc(Cl)cc1	inactive
Cc1ccc(OCCCCN2CCCCC2)c(Br)c1	inactive

Compound	B-score
Cc1ccc(NC(=O)Nc2cccnc2)cc1	inactive
O=C(c1ccncc1)N1CCN(S(=O)(=O)c2cc(C(F)(F)F)cc(C(F)(F)F)c2)CC1	6 (active)
COc1ccc(S(=O)(=O)NCCc2c[nH]c3ccccc23)cc1OC	inactive
COc1cccc(COC(=O)C2CCN(S(=O)(=O)c3cccs3)CC2)c1OC	inactive
COc1ccc(/C=C(\C#N)c2c[nH]c3ccccc23)cc1	inactive
O=C(c1ccncc1)N1CCN(S(=O)(=O)c2cccc([N+](=O)[O-])c2)CC1	inactive
C/C(=N\NC(=O)Cc1ccccc1[N+](=O)[O-])c1cccnc1	inactive
CCCN(CCC)c1nc2c(C)cccn2c(=O)c1/C=C1/SC(=S)N(Cc2ccco2)C1=O	14 (active)
O=C1CCc2cc(S(=O)(=O)N3CCC(C(=O)NCc4ccccc4Cl)CC3)ccc2N1	8 (active)
CC(C)(C)c1ccc(/C=C/C(=O)NC2CCS(=O)(=O)C2)cc1 (centres undefined)	inactive
O=C(N/N=C/c1cc2c(cc1Br)OCO2)C1COc2ccccc2O1 (centres undefined)	inactive
CN1CCc2ccccc2C1Cc1ccccc1NC(=O)c1sc2ccccc2c1Cl (centres undefined)	inactive
CCN1N=C(c2ccccc2)CCC1=O	inactive
COc1ccccc1N(C)S(=O)(=O)c1ccc(Cl)c(C(=O)N2CCC(C(N)=O)CC2)c1	inactive
Cc1ccc(C(=O)NCCN2CCOCC2)cc1C	inactive
COc1ccc(S(=O)(=O)NCCCc2ccccc2)cc1	inactive
O=C(N/N=C/c1cc([N+](=O)[O-])ccc1O)/C(=C\c1cccs1)NC(=O)c1ccccc1	inactive
CCc1ccc(N(CC(=O)Nc2sc3c(c2C(=O)OC)CCCC3)S(C)(=O)=O)cc1	inactive
Cc1cc(OCc2cc(C(=O)NCc3cc(C(C)C)no3)no2)cc(C)c1Cl	inactive
Cc1cc(/C=C2/C(=N)N3C(=NC2=O)SN=C3S(C)(=O)=O)c(C)n1-c1ccccc1	inactive
Cc1nc(NC(=O)C2CCCCC2)sc1C	inactive
CCOC(=O)c1oc2ccccc2c1NC(=O)c1cccs1	inactive
Cc1cccc(CSc2nnc(NC(=O)CSc3nnc(C)s3)s2)c1	inactive
COc1cc(N2C(=O)c3ccccc3C2=O)c(Cl)cc1C(=O)OCC(=O)N1CCOCC1	inactive
Cc1ccc(C)c(-n2cc(CN3CCN(C(=O)c4ncn[nH]4)CC3)c(-c3ccccc3)n2)c1	inactive
C=CCC1(CC=C)CCCN1C(=O)c1cc(COc2ccc(-n3cncn3)cc2)on1	11 (active)

Compound	B-score
COc1ccc(N2CCN(C(=O)/C(C#N)=C/c3ccccc3)CC2)cc1	inactive
CC1CCC2(CC1)NC(=O)N(CC(=O)c1ccc3c(c1)OCO3)C2=O (centres undefined)	inactive
CC(C)c1ccc(NC(=O)NC2CCCCC2)cc1	inactive
Cc1noc(C)c1CSCC(=O)Nc1ccc(Br)cc1Cl	inactive
Clc1ccc2nc(CSc3ccccc3)cn2c1	inactive
CC(C)CCN1C(=O)c2ccc(C(=O)Nc3cccc(S(N)(=O)=O)c3)cc2C1=O	inactive
CCC(C)C(NC(=O)C1CCC(=O)N1C(=O)OCc1ccccc1)C(=O)NC(C(=O)N1CCCC1C(N)=O)C(C)CC (centres undefined)	inactive
CCc1nc2nc(C)c(NS(=O)(=O)c3ccc4c(c3)CCCC4)c(=O)n2[nH]1	inactive
S=C(Nc1cccnc1)Nc1ccccn1	inactive
CC(=O)Nc1ccc(N2C(=O)CCC2=O)cc1C	inactive
O=C(CCNC(=O)c1ccc(Br)cc1)NCCCc1ccccc1	inactive
COCCNC(=O)CN(Cc1ccco1)C(=O)CCC(=O)Nc1nccs1	inactive
CN(Cc1ccc(F)cc1Cl)S(=O)(=O)c1cccs1	inactive
Cc1ccccc1C(=O)OC1OC(=O)C(Cl)=C1Nc1ccccc1 (centres undefined)	11 (active)
Cc1ccc(S(=O)(=O)c2c(COC(=O)c3cccc(Cl)c3)c(-c3ccccc3)nn2C)cc1	inactive
C=CCn1c(-c2ccc3[nH]c(C)c(C)c3c2)n[nH]c1=S	inactive
COC(=O)[C@H](Cc1ccccc1)NC(=O)Nc1ccc(OC)cc1	inactive
O=C(O)CC12CC3CC(C1)CC(n1ncc(NCc4ccc(F)cc4)c(Cl)c1=O)(C3)C2	inactive
COC(=O)c1ccc(S(=O)(=O)N2CCc3ccccc3C2)cc1	inactive
O=C(Nc1ccncc1)Nc1ccc(F)cc1	inactive
COc1ccccc1C(=O)NCCC(=O)NC(C)CCc1ccccc1 (centres undefined)	inactive
C=CCSc1nc(N)cc(=O)[nH]1	inactive
CSc1nc2ccc(S(=O)(=O)N3CCc4ccccc43)cc2s1	inactive
C=C(C)C(=O)Nc1cccc(C(C)=O)c1	inactive
Cc1cccc(N2CCN(C(=O)c3cc4c(=O)[nH]c5ccccc5c4n3C)CC2)c1C	inactive
CCc1cc(C(c2ccccc2OC)N2CCOCC2)c(NC(=O)c2ccccc2)s1 (centres undefined)	7 (active)
